Rows were chosen to be rich in hits. Some 4.1% of all compounds tested hit in one or more screens of this group.
PglD inh = blocks C. jejuni PglD acetyltransferase activity. inhibition, % at 12.5 µM. purified PglD enzyme, DTNB colorimetric CoA detection. 0.098% of 360,000 active; in the data active = inhibition above about 16%, passing the limit was not always enough; inconclusive = no clear call, values can overlap the other calls
F508del corr = correctors of CFTR F508del function in bronchial epithelial cells | CFBE cells, YFP halide quenching; stimulated with forskolin plus potentiator P3; % fluorescence drop versus neutral controls | activity (quench increase), % at 7.58 µM | 0.36% of 350,000 active;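 active = mean added fluorescence quench of at least 8% versus neutral control, with both replicates also reaching 8%; inconclusive = only one of the mean or replicate conditions met; inactive = mean below 8% and not both replicates reaching 8%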;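 note: cells transiently co-express mutant CFTR-F508del with the halide-sensitive YFP; corrector assay measuring rescue of mutant channel to the surface after 24 h compound exposure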
NSD2 inh = inhibitors of human histone methyltransferase NSD2; O96028; NSD2 peptide methylation, AlphaScreen, 120 min; inhibition, % at 12.5 µM; 0.54% of 310,000 active; in the data active = inhibition above about 50%
Casp6 inh = caspase-6 (human) enzyme inhibition | P55212 | purified caspase-6, Z-VEID-R110 cleavage fluorescence | inhibition, % at 12.5 µM | 0.53% of 350,000 active;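 active = mean inhibition across replicates at least about 35%, with every replicate also reaching that limit, limit read from the data; inconclusive = only one of the two criteria met; inactive = neither criterion met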;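 note: 0% = median of neutral control wells and 100% = no fluorescence left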
Target sequence (P55212 24-179 limits assumed): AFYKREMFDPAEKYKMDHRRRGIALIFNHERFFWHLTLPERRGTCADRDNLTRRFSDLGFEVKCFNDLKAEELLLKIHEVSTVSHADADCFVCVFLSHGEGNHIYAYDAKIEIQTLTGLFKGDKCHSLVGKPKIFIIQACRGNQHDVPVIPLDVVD
Target sequence (P55212 194-293 limits assumed): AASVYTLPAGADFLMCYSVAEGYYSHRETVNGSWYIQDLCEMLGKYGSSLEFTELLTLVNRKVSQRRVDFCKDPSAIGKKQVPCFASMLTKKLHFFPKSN
ALR H2O2 inh = human ALR oxidase inhibition via reduced H2O2. P55789. 3.8% of 290,000 active. inhibition, % (no concentration beside the values). purified ALR, DTT oxidation, H2O2 HRP-luminol luminescence. AID 485317;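 active = mean replicate inhibition above about 79%, with every replicate also reaching it, limit read from the data; inconclusive = only one of the two criteria met; inactive = mean below limit and not every replicate reaching it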
Target sequence (P55789 whole entry, looked up): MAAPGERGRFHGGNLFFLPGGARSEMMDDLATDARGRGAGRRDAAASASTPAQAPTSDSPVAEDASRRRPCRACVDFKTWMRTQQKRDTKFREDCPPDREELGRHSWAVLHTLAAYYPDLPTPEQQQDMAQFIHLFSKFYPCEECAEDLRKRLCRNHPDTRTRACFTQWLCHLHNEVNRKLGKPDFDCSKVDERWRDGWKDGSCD
HIV Env fusion = HIV envelope-mediated fusion inhibition. inhibition, % at 12.3 µM. 1.1% of 360,000 active. HeLa-JRFL Env/CEM21 cell fusion, luciferase;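 active = mean replicate inhibition score of at least 50 and every replicate individually at or above 50; inconclusive = only one of the two criteria met; inactive = mean below 50 and not all replicates reaching 50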;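 note: 0% = plate neutral controls and 100% = maraviroc near 300 nM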
An asterisk follows results filed as active; ? = inconclusive; . = not tested or not shown; [ ] = another dose, or the depositor's remark.

SMILES | PglD inh | F508del corr | NSD2 inh | Casp6 inh | ALR H2O2 inh | HIV Env fusion
Cc1ccc(-c2nn3c(C)nnc3s2)cc1NC(=O)c1cccs1 | -3 | . | -1 | . | -2 | -151
O=C(CNCC1CCCCC1)Nc1ccc(N2CCCCC2)cc1 | . | . | 31 | . | 98* | .
C[C@@H]1CN([C@H](C)CO)C(=O)c2cccc(NC(=O)NC3CCCCC3)c2O[C@H]1CN(C)C | -3 | 1 | . | -1 | . | .
Nc1ccc(Br)c2c1C(=O)c1ccccc1C2=O | . | . | 16 | . | -4 | .
CSCCCNC(=S)Nc1ccc(N2CCOCC2)cc1 | . | 4 | -3 | 0 | 95* | 5
O=C1c2ccccc2NC(c2ccc(-c3cccc([N+](=O)[O-])c3)o2)N1O (stereo not given) | . | . | 3 | 19 | 90* | 58*
Cc1ccccc1-c1nc(CS(=O)CC(=O)NC2CCCC2)c(C)o1 (stereo not given) | 5 | 4 | 1 | 5 | 99* | 2
Oc1cccc(/C=N/N(Cc2ccccc2)c2ccccc2)c1 | . | 0 | 11 | 1 | ? | 1
C[C@H]1CN([C@@H](C)CO)C(=O)c2cc(NS(=O)(=O)c3cn(C)cn3)ccc2O[C@H]1CN(C)S(=O)(=O)c1cn(C)cn1 | . | 0 | . | . | . | 23[16.7 µM]
Cc1ccccc1-n1c(C)cc(/C=N/Nc2ccc([N+](=O)[O-])cn2)c1C | . | . | -4 | . | -2 | .
CCC(=O)N1CC2(CN(C(=O)CN3CCOCC3)C2)c2c([nH]c3cc(OC)ccc23)[C@H]1CO | . | 0 | . | 4 | . | .
COc1cccc(CNc2ccc(S(=O)(=O)Nc3nccs3)cc2)c1O | -9 | . | 5 | . | 93* | -69
Cc1cccc(OCC(=O)NNC(=O)c2ccc3nc[nH]c3c2)c1 | -4 | 17* | 2 | 41* | -13 | .
Cc1ccc(S(=O)(=O)/N=C(\Sc2ccccc2)c2ccccc2)cc1 | -2 | . | 2 | . | 98* | .
O=c1c(OC2OC(CO)C(O)C(O)C2OC2OC(CO)C(O)C(O)C2OC2OC(CO)C(O)C(O)C2O)c(-c2ccc(O)c(O)c2)oc2cc(O)cc(O)c12 (stereo not given) | -4 | -1 | . | 2 | 99* | .
S=c1[nH]c2cc(Cl)ccc2s1 | . | -2 | 4 | 2 | 98* | .
Cc1cc(NS(=O)(=O)c2ccccc2)c(C)c(Cl)c1O | -5 | . | -2 | . | 100* | -70
CCN(CC)S(=O)(=O)c1ccc(Cl)c(NC(=O)CCCCl)c1 | . | -1 | -3 | 5 | . | 8
Cc1noc(C)c1S(=O)(=O)Nc1ccc2c(c1)CC(=O)N([C@@H](C)CO)C[C@@H](C)[C@H](CN(C)Cc1ccc(Cl)c(Cl)c1)O2 | 2 | -3 | . | 1 | . | 85*[16.7 µM]
COc1ccc2nc(Cl)c(C3CC(c4ccco4)=NN3C(=O)CCC(=O)O)cc2c1 (stereo not given) | . | . | 12 | . | 5 | .
C[C@@]12C(=O)N(c3cccc(Cl)c3)C(=O)N1[C@H](c1ccc(Cl)cc1)[C@@H]1C(=O)N(C3CCCCC3)C(=O)[C@@H]12 | -1 | -1 | . | 2 | 2 | 103*
CS(=O)(=O)Nc1ccc2c(c1)[C@@H]1C[C@H](CC(=O)NCc3cccnc3)O[C@H](CO)[C@@H]1O2 | -2 | 0 | . | 0 | . | -3[16.7 µM]
O=C([C@H]1N[C@H]2c3ccc(-c4ccccc4F)c(=O)n3C[C@H]2[C@@H]1CO)N1CCc2ccccc2C1 | -3 | . | . | 2 | . | 12[16.7 µM]
O=C1C=C(Nc2ccc(F)cc2)c2ccccc2C1=O | 3 | -1 | 6 | 40* | 25 | 40
Cc1cc(C)cc(NC(=O)CSc2nc(=O)n(CCN3CCOCC3)c3c2CCCC3)c1 | . | -1 | 0 | 1 | -18 | 8
SMILES | PglD inh | F508del corr | NSD2 inh | Casp6 inh | ALR H2O2 inh | HIV Env fusion
CC(C)c1ccc(/C=C/C2=NNC(=O)CC2)cc1 | . | 4 | 0 | 0 | 3 | 37
COCCn1c(SC(C(=O)Nc2cc(C)ccc2OC)c2ccccc2)nnc1-c1ccc(Cl)cc1 (stereo not given) | . | -2 | -2 | . | 99* | -2
Cc1cccc(-c2nc(CS(=O)CC(=O)NC3CCCC3)c(C)o2)c1 (stereo not given) | -2 | 0 | . | -1 | . | 12
CCn1c2ccccc2c2cc(NC(=O)C(C)C)ccc21 | 4 | . | -3 | . | 1 | -21
Oc1ccc(C2=CSC3=NCCN23)cc1O | 2 | 3 | 5 | 1 | 100* | 6
O=C1CNC[C@@H]2[C@H](c3ccc(-c4ccccc4F)cc3)[C@@H](CO)N12 | . | -1 | . | -2 | . | .
O=[N+]([O-])c1cc(-c2ccccc2)cc([N+](=O)[O-])c1O | 1 | 1 | 14 | 6 | . | 2
CCOc1ccc(C(=O)CSCC(=O)O)cc1 | 2 | 3 | . | 1 | 98* | 5
C=C(C)Cn1c(SCC#N)nc2ccccc2c1=O | 1 | . | -1 | . | -16 | .
CCOC(=O)C1CCN(Cc2cn[nH]c2-c2ccccc2)CC1 | -11 | . | 126* | . | 0 | -41
O=C(O)c1ccc(N/N=C/c2ccc(-c3ccccc3)cc2)cc1 | . | -3 | 1 | 15 | . | -203
C[C@H](CO)N1C[C@H](C)[C@@H](CN(C)C(=O)CCC(F)(F)F)OCCCC[C@H](C)Oc2ccc(NS(=O)(=O)c3cn(C)cn3)cc2C1=O | 0 | 0 | . | 3 | . | 5[16.7 µM]
O=C(N[C@@H]1CC[C@@H](CCNC(=O)C2CCCC2)O[C@@H]1CO)c1ccncc1 | -2 | 2 | . | 1 | . | 0[16.7 µM]
CC(C)c1ccc(SCc2noc(C(=O)NCC3CCCO3)c2C(=O)O)cc1 (stereo not given) | -3 | -1 | . | 0 | 97* | -11
CN(C)C(=O)C[C@H]1C=C[C@@H](NC(=O)NC2CCCCC2)[C@@H](CO)O1 | -5 | -1 | . | 6 | . | -5[16.7 µM]
CNC(=O)C[C@H]1CC[C@H]2[C@@H](COc3ccc(NC(=O)C(C)C)cc3C(=O)N2C)O1 | 0 | 0 | . | . | . | 6[16.7 µM]
COc1ccc(C(=O)N2CCCC(Nc3ccc(F)cc3)C2)cc1F (stereo not given) | -5 | -2 | 9 | 1 | 65 | .
CC(C)(C)OC(=O)NCC(=O)N1CCC(C(=O)O)CC1 | 3 | . | . | . | -11 | .
Oc1ccccc1CNc1nc2ccccc2n1CCN1CCCCC1 | 1 | 5 | . | 0 | 96* | -37
COC(=O)c1ccc(N2NC(=O)/C(=C/c3ccc(OC)c(OC)c3)C2=O)cc1 | -4 | 0 | 5 | 1 | 12 | -18
C[C@@H]1CN([C@H](C)CO)S(=O)(=O)c2ccc(/C=C/c3ccccc3)cc2O[C@H]1CN(C)Cc1cccnc1 | . | 0 | . | -2 | . | .
COc1ccc(NC(=O)CSc2nccn2Cc2ccco2)cc1 | -2 | 0 | 0 | -2 | 99* | -51
N#CCC(=O)Nc1ccc(C(=O)OCC(=O)NC(=O)Cc2ccccc2)cc1 | -3 | 2 | 2 | 6 | 99* | -120
